Active and inactive are the calls of the source. How the source made its calls: active means hit-call score of the fitted dose curve at least 0.9, where 1 is the maximum; inactive means score below 0.9.
Assays:
[1] = BSK_hDFCGF_SRB: Viability Assessment in the BioMAP Diversity Plus: hDFCGF Assay (AID 2283061); details: primary human foreskin fibroblasts;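 further: cells exposed to compound for 24 h before the read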
Outline: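 Primary human foreskin fibroblasts; 24 h post-dose; fixed 10% TCA, stained 0.1% SRB, A560 read; total protein as overt cytotoxicity measure; curves fit bidirectionally vs DMSO control.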

[2] = read-out: TIMP metallopeptidase inhibitor 1 (TIMP1), TIMP1 (gene 7076); assay: BSK_hDFCGF_TIMP1: BioMAP Diversity Plus: hDFCGF Assay for TIMP metallopeptidase inhibitor 1 (TIMP1) Biomarker Activity (AID 2283062); details: primary human foreskin fibroblasts; actives raise or lower the signal
Outline: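 ELISA readout of TIMP-1 from human dermal foreskin fibroblast cultures 24 h post-dosing. Curves were fitted in both directions against DMSO baseline, with SRB total-protein staining in parallel cultures as a cytotoxicity check.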

[3] = read-out: Monokine induced gamma interferon (MIG), CXCL9 (gene 4283); assay: BSK_hDFCGF_MIG: BioMAP Diversity Plus: hDFCGF Assay for Monokine induced gamma interferon (MIG) Biomarker Activity (AID 2283063); details: primary human foreskin fibroblasts; actives raise or lower the signal
Outline: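 Fibroblasts (human foreskin, primary) dosed, 24 h, MIG by ELISA; fit bidirectional vs DMSO.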

[4] = read-out: Matrix Metallopeptidase 1 (MMP1), MMP1 (gene 4312); assay: BSK_hDFCGF_MMP1: BioMAP Diversity Plus: hDFCGF Assay for Matrix Metallopeptidase 1 (MMP1) Biomarker Activity (AID 2283064); details: primary human foreskin fibroblasts; actives raise or lower the signal
Outline: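 hDFCGF primary fibroblasts (human foreskin); chemical added; 24 h; MMP1 by ELISA; bidirectional fit vs DMSO.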

[5] = read-out: Vascular cell adhesion molecule 1 (VCAM1), VCAM1 (gene 7412); assay: BSK_hDFCGF_VCAM1: BioMAP Diversity Plus: hDFCGF Assay for Vascular cell adhesion molecule 1 (VCAM1) Biomarker Activity (AID 2283065); details: primary human foreskin fibroblasts; actives raise or lower the signal;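 on AC50: VCAM-1 protein level quantified by ELISA after 24 h chemical exposure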
Outline: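 ELISA read-out of VCAM-1 on human skin fibroblasts, 24 h post-dose; gain or loss of signal fitted bidirectionally against DMSO baseline.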

[6] = read-out: Plasminogen activator inhibitor-1 (PAI1), SERPINE1 (gene 5054); assay: BSK_hDFCGF_PAI1: BioMAP Diversity Plus: hDFCGF Assay for Plasminogen activator inhibitor-1 (PAI1) Biomarker Activity (AID 2283066); details: primary human foreskin fibroblasts; actives raise or lower the signal
Outline: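 Human foreskin fibroblast primary cells, 24 h chemical exposure; PAI-1 measured by ELISA. Bidirectional fitting relative to DMSO; parallel cultures stained with SRB for total protein to flag overt cytotoxicity.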

[7] = read-out: Intercellular Adhesion Molecule 1 (ICAM1), ICAM1 (gene 3383); assay: BSK_KF3CT_ICAM1: BioMAP Diversity Plus: KF3CT Assay for Intercellular Adhesion Molecule 1 (ICAM1) Biomarker Activity (AID 2283067); details: primary human keratinocytes with fibroblasts; actives raise or lower the signal
Outline: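 ELISA readout of ICAM-1; KF3CT human skin co-culture (keratinocytes + foreskin fibroblasts), 24 h post-dose; gain/loss fit vs DMSO baseline.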

[8] = read-out: Interferon-gamma inducible Protein 10 (IP10), CXCL10 (gene 3627); assay: BSK_KF3CT_IP10: BioMAP Diversity Plus: KF3CT Assay for Interferon-gamma inducible Protein 10 (IP10) Biomarker Activity (AID 2283068); details: primary human keratinocytes with fibroblasts; actives raise or lower the signal
Outline: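 Signal is secreted/surface IP-10 by ELISA in a human primary skin co-culture of keratinocytes and foreskin fibroblasts, taken 24 h post-dosing; DMSO served as negative control.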

[9] = BSK_KF3CT_SRB: Viability Assessment in the BioMAP Diversity Plus: KF3CT Assay (AID 2283069); details: primary human keratinocytes with fibroblasts;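 further: total protein by sulforhodamine B staining as a cytotoxicity measure; read 24 h after compound addition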
Outline: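 Keratinocytes co-cultured with foreskin fibroblasts (human primary); chemical added, 24 h; fix 10% TCA, stain 0.1% SRB, A560. Bidirectional fit vs DMSO.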

[10] = read-out: Interleukin-1 alpha (IL1a), IL1A (gene 3552); assay: BSK_KF3CT_IL1a: BioMAP Diversity Plus: KF3CT Assay for Interleukin-1 alpha (IL1a) Biomarker Activity (AID 2283070); details: primary human keratinocytes with fibroblasts; actives raise or lower the signal
Outline: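 Chemicals were dosed onto co-cultured human keratinocytes and foreskin fibroblasts, IL-1a was quantified by ELISA at 24 h, and activity was fitted in both directions relative to DMSO controls.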

[11] = read-out: TIMP metallopeptidase inhibitor 2 (TIMP2), TIMP2 (gene 7077); assay: BSK_KF3CT_TIMP2: BioMAP Diversity Plus: KF3CT Assay for TIMP metallopeptidase inhibitor 2 (TIMP2) Biomarker Activity (AID 2283071); details: primary human keratinocytes with fibroblasts; actives raise or lower the signal
Outline: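 Co-culture of human primary keratinocytes and foreskin fibroblasts, measured 24 h after chemical dosing. TIMP-2 quantified by ELISA and fitted in both directions relative to DMSO. Cytotoxicity checked in parallel cultures by SRB total-protein staining.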

[12] = read-out: Transforming growth factor beta 1 (TGFb1), TGFB1 (gene 7040); assay: BSK_KF3CT_TGFb1: BioMAP Diversity Plus: KF3CT Assay for Transforming growth factor beta 1 (TGFb1) Biomarker Activity (AID 2283072); details: primary human keratinocytes with fibroblasts; actives raise or lower the signal
Outline: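 Human keratinocyte/foreskin fibroblast co-culture; TGF-b1 measured by ELISA 24 h after dosing, fitted bidirectionally versus DMSO. Cytotoxicity checked in parallel cultures by total protein (SRB staining, 560 nm).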

[13] = read-out: Matrix Metallopeptidase 9 (MMP9), MMP9 (gene 4318); assay: BSK_KF3CT_MMP9: BioMAP Diversity Plus: KF3CT Assay for Matrix Metallopeptidase 9 (MMP9) Biomarker Activity (AID 2283074); details: primary human keratinocytes with fibroblasts; actives raise or lower the signal;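 on AC50: MMP9 protein level quantified by ELISA in the co-culture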
Outline: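 Human keratinocyte/foreskin fibroblast co-culture; compound added; 24 h; MMP-9 by ELISA; bidirectional fit vs DMSO baseline.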

[14] = read-out: urokinase plasminogen activator (uPA), PLAU (gene 5328); assay: BSK_KF3CT_uPA: BioMAP Diversity Plus: KF3CT Assay for urokinase plasminogen activator (uPA) Biomarker Activity (AID 2283075); details: primary human keratinocytes with fibroblasts; actives raise or lower the signal
Outline: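 ELISA readout of uPA, analyzed for signal gain or loss relative to DMSO, from a human primary keratinocyte–foreskin fibroblast co-culture measured 24 h after chemical treatment.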

CD40, CD40 (gene 958) = assay: BSK_LPS_CD40: BioMAP Diversity Plus: LPS Assay for CD40 Biomarker Activity (AID 2283076); details: primary human HUVEC with PBMC; actives raise or lower the signal
Outline: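 ELISA readout of CD40 in HUVEC/PBMC co-culture (BSK_LPS system), 24 h post-dosing; bidirectional curve fit, DMSO baseline; parallel SRB total-protein staining for cytotoxicity.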

[15] = read-out: E-selectin (Homo sapiens) (UniProt P16581); assay: BSK_LPS_Eselectin: BioMAP Diversity Plus: LPS Assay for Eselectin Biomarker Activity (AID 2283077); details: primary human HUVEC with PBMC; actives raise or lower the signal
Outline: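 ELISA readout of E-selectin, 24 h post-dose, HUVEC + PBMC co-culture (LPS system). Gain or loss of signal vs DMSO baseline, bidirectional fit.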

[16] = read-out: Interleukin-8 (IL8), CXCL8 (gene 3576); assay: BSK_LPS_IL8: BioMAP Diversity Plus: LPS Assay for Interleukin-8 (IL8) Biomarker Activity (AID 2283078); details: primary human HUVEC with PBMC; actives raise or lower the signal
Outline: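 HUVEC + PBMC co-culture, LPS-activated; test chemicals dosed, IL-8 read by ELISA at 24 h. Bidirectional curve fit vs DMSO baseline (gain or loss of signal).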

[17] = BSK_LPS_SRB: Viability Assessment in the BioMAP Diversity Plus: LPS Assay (AID 2283079); details: primary human HUVEC with PBMC;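 further: total protein by sulforhodamine B absorbance as a cytotoxicity measure; measured one day after compound addition; fitted in both directions against DMSO so loss or gain of signal counts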
Outline: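 HUVEC + PBMC co-culture, LPS-stimulated; compound 24 h. 10% TCA fix, 0.1% SRB stain, A560. Bidirectional fit vs DMSO.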

[18] = read-out: Interleukin-1 alpha (IL1a), IL1A (gene 3552); assay: BSK_LPS_IL1a: BioMAP Diversity Plus: LPS Assay for Interleukin-1 alpha (IL1a) Biomarker Activity (AID 2283080); details: primary human HUVEC with PBMC; actives raise or lower the signal
Outline: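 HUVEC/PBMC co-culture, LPS system; 24 h after dosing; IL-1a by ELISA; gain or loss of signal fitted bidirectionally vs DMSO baseline.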

Measured: AC50

Sequence of E-selectin (Homo sapiens) (P16581 whole entry, looked up): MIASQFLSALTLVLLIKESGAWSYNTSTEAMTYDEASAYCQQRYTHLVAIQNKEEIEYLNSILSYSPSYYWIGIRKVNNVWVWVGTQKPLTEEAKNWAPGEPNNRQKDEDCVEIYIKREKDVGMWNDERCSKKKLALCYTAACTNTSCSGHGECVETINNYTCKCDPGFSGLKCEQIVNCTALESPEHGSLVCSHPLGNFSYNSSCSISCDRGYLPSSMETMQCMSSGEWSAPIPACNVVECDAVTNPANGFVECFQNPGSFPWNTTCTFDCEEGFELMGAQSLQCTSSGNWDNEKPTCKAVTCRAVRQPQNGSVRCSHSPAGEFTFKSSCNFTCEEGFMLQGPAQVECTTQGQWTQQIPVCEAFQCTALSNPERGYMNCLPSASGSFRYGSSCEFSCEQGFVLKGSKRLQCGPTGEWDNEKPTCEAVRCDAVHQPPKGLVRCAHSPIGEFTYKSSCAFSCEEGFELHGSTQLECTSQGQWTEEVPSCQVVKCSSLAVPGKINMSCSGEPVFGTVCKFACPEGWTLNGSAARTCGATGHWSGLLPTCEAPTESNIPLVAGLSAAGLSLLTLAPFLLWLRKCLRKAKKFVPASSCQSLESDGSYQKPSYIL

IC(I)I
not listed: [18]
inactive: all other assays above

c1ccc2cc(Nc3ccc(Nc4ccc5ccccc5c4)cc3)ccc2c1
inactive: all assays above

CC(=O)Nc1ccc(C(=O)CCl)cc1
inactive: [9]
active: [1] 11.2 µM | [2] 7.91 µM | [3] 9.4 µM | [4] 10.5 µM | [5] 7.32 µM | [6] 10.8 µM | [7] 26.6 µM | [8] 23.2 µM | [10] 31 µM | [11] 20 µM | [13] 20 µM | [14] 30 µM | CD40, CD40 (gene 958) 5.35 µM | [15] 4.61 µM | [16] 3.91 µM | [17] 9.55 µM

CS(=O)(=O)c1ccc(C2=C(c3ccccc3)C(=O)OC2)cc1
active: [8] 0.0374 µM | [17] 1.98 µM
inactive: all other assays above

C=C(C)[C@H]1CC=C(C)C(=O)C1
inactive: all assays above
